# Source: PubChem (National Center for Advancing Translational Sciences (NCATS))
# Most compounds without a hit are left out; they make up all but 5.8% or so of the library.
# SW480 rereplic: DNA re-replication induction in SW480 cells; SW480 DNA re-replication, Hoechst DNA content imaging, 48 h; Potency, µM (series often up to 46.1 µM), for inactives: top-dose re-replication activation, actives largely listed as activators; 340,000 tested, 1.8% active; AID 624297; note: % of control where 0% means no effect; nearly all actives have a fitted effect of over 55% in size
#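 First, 250 cells per well were seeded. Next, compound or vehicle (23 nL) was pinned in, plates sat 48 hr at 37 C. Finally Hoechst was added for 40 min before fluorescence scanning.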
# PINK1 expr mod: changes PINK1 expression. PINK1 immunofluorescence, high-content cytometry, 24 h. AID 624263. Potency, µM (top dose mostly 76.6 µM), for inactives: top-dose activation (PINK1 increase), actives largely listed as activators. 410,000 tested, 0.2% active; active = well fitted activation curve with a large enough effect; inconclusive = small, poorly fitted or top-dose-only effect; cell line not stated here; note: % of control where 0% means no effect; nearly all actives have a fitted effect of over 65% in size
#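 Decision-based qHTS: stable cells, 24 h exposure to five compound concentrations, CCCP as control. Fixed cells stained for PINK1 plus nuclear, mitochondrial and cell markers, cytometer read.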
# KB-3-1 cytotox: kills parental KB-3-1 adenocarcinoma cells; KB-3-1 viability, CellTiter-Glo ATP luminescence, 72 h; AID 1347075; Potency, µM (highest dose often 46.1 µM), actives largely listed as cytotoxic; 400,000 tested, 1.4% active; note: % is set by controls: 0 for no effect and ±100 for the full control effect; nearly all actives have a fitted effect of over 60% in size
#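 Viability of parental KB-3-1 cells, measured by CellTiter-Glo luminescence, followed a 72 h incubation at 37 °C with pinned compounds in phenol-red-free DMEM containing 10% FBS.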
# KB-V1 MDR tox: kills drug-selected multidrug resistant KB-V1 cells; KB-V1 MDR cells viability, CellTiter-Glo, 72 h; Potency, µM (series often up to 46.1 µM), most hits filed as cytotoxic; 400,000 tested, 3.4% active; AID 1347076; note: % is set by controls: 0 for no effect and ±100 for the full control effect; nearly all actives have a fitted effect of over 60% in size
#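 Compound-treated KB-V1 multidrug-resistant cells, 72 h, 37 degrees C; viability by CellTiter-Glo. Fitted qHTS curves give the values.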
# MCF10A rerep: DNA re-replication induction in MCF 10a cells. MCF 10A DNA re-replication, Hoechst nuclear intensity, 48 h. 350,000 tested, 2.9% active. AID 624296. Potency, µM (titrated, usually from 46.1 µM), for inactives: at the top dose activity, positive = re-replication, most hits filed as activators; note: % of control where 0% means no effect; nearly all actives have a fitted effect of over 50% in size
# 12-LOX inh: ALOX12 (human) lipoxygenase inhibition | P18054 | purified 12hLO, xylenol orange hydroperoxide absorbance | Potency, µM (top dose mostly 108 µM), for the others: at the highest dose activity change, negative = inhibition, most hits filed as inhibitors | 580,000 tested, 1.1% active; note: % is set by controls: 0 for no effect and ±100 for the full control effect
# Target sequence (P18054 whole entry, looked up): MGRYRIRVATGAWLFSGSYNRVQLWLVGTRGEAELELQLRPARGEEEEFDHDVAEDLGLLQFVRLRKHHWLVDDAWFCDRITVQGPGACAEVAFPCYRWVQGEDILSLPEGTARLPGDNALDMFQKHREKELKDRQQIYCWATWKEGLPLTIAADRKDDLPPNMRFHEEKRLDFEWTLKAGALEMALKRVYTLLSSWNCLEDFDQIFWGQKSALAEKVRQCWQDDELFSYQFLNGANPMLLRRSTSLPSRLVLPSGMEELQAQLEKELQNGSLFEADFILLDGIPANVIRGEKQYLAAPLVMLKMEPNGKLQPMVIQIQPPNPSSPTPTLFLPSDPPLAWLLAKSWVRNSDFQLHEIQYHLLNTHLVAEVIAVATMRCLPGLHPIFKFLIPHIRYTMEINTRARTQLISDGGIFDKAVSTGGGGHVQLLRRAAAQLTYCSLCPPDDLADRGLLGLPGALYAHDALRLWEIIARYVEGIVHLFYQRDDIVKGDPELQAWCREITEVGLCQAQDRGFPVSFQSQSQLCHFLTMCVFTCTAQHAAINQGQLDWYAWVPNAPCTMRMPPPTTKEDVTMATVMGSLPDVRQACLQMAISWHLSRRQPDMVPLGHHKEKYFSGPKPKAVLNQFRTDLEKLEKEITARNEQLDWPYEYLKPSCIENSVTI
#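 Hydroperoxide product was detected by ferrous iron/xylenol orange as the 573 to 405 nm absorbance ratio. Arachidonic acid at 40 uM (final) was turned over for 30 min at room temperature by 150 nM human 12hLO, pH 7.0 Hepes buffer, after 15 min compound preincubation.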
# * marks the source's active call; other numbers are inactive results; i = inactive; ? = inconclusive; / = not tested or not shown; [ ] = dose if it differs, or a comment. Unless noted, calls come from the whole dose curve; as a rule, active = well fitted curve in the direction sought with a large enough effect; inconclusive = small, poorly fitted or top-dose-only effect, or another doubt; inactive = no such curve, though single readings can be large; an effect the other way counts as inactive or inconclusive. Potency is the fitted concentration of half-maximal effect.
SMILES,SW480 rereplic,PINK1 expr mod,KB-3-1 cytotox,KB-V1 MDR tox,MCF10A rerep,12-LOX inh
O=C(Nc1ccc(N2CCOCC2)cc1)c1ccc([N+](=O)[O-])o1,1.3µM*,1%,i,?,4.6µM*,9%
CCCCn1c(SCc2nc(N)nc(N3CCCCC3)n2)nc2c1c(=O)n(C)c(=O)n2C,?,0%,i,8.2µM*,-43%,-9%
CC(C)C(Cl)=NOC(=O)Nc1ccc(S(N)(=O)=O)cc1,?,-5%,i,i,2.9µM*,1%
COc1ccc(C2=NN(c3nc(-c4ccccc4)c(CC(=O)O)s3)C(c3ccco3)C2)cc1 (stereo unspecified),?,1%,i,i,21µM*,11µM*
Cc1ccnc(NC(=O)c2cnc3ccccc3n2)c1,/,/,/,/,/,20%
N#CC1(C(=O)NCc2cccc(NC(=O)C3CCCC3)c2)CCCC1,/,/,/,/,/,24%
Cc1ccc(CNC(=O)CSc2nc3ccsc3c(=O)n2Cc2ccc(C(=O)O)cc2)cc1,-23%,0%,i,?,0.65µM*,28%
O=C(NCCc1ccccc1)Nc1cccc(CN2CCOC2=O)c1,/,/,/,/,/,19%
CCOC(=O)N1CCN(c2c(-c3ccccc3)c3cc(Cl)ccc3[nH]c2=O)CC1,-4%,3%,?,9.2µM*,-3%,-5%
O=C(Nc1cc(C(=O)N2CCCC2)ccc1N1CCCC1)c1ccccc1F,0%,-1%[38.3 µM],i,3.7µM*,-6%,-8%
COc1ccc(C(=O)N/N=C/C(Br)=C/c2ccccc2)cc1,?,2%,i,?,?,-7%
CCOc1ccc(CCNC(=O)c2ccc(Cl)c(S(=O)(=O)N3CCOCC3)c2)cc1OCC,?,2%,i,?,?,-21%
CC(C)C1=NOC2(CCN(Cc3ccc(C#N)cc3)C2)C1 (stereo unspecified),/,/,/,/,/,13%[12.5 µM]
Cc1ccc(OCc2nc(C#N)c(N3CCCCCC3)o2)cc1,/,/,/,/,/,-4%
N#CC1=C(N)Oc2c(c(=O)[nH]c3ccccc23)C1c1cccc(Cl)c1Cl (stereo unspecified),/,/,/,/,/,40%
CCOC(=O)c1sc(Nc2nc3c(F)cccc3s2)cc1C,?,10%,i,i,21µM*,6%
CCc1ccc(NC(=O)N(CCN2CCOCC2)Cc2ccc3c(c2)CCCN3CC)cc1,0%,14%[38.3 µM],i,21µM*,18%,-27%
O=C(CC(c1ccccc1)c1ccccc1)N1CCN(C/C=C/c2ccccc2)CC1,/,/,/,/,/,-16%
CS(=O)(=O)N(CC(=O)Nc1ccccc1-c1ccccc1)c1cccc(F)c1,-11%,4%,i,i,0.65µM*,-16%
Cn1c(=O)c2c(nc(SCC(=O)NCc3ccc4c(c3)OCO4)n2Cc2ccc(Cl)cc2)n(C)c1=O,14%,5%,i,4.1µM*,16%,4%
CO/N=C\CC(=O)Nc1ccc(Oc2ccccc2)cc1,5.2µM*,6%,8.2µM*,?,?,-14%
CC(C)N1CC=C2C(C#N)=C(N)C(C#N)(C#N)C(c3ccccc3)C2C1 (stereo unspecified),-5%[9.22 µM],7.9µM*,i,i,8%,0%
O=C(Cn1cnc2ccccc2c1=O)N1CCN(Cc2ccccc2)CC1,-5%,4%,i,23µM*,-4%,28%
CC(=O)c1cc2c(cc1NC(=O)Cn1c(=O)n(C)c(=O)c3sccc31)OCO2,/,/,/,/,/,-38%
CN1c2cc(C(=O)Nc3ccc(Cl)c(Cl)c3)ccc2C(=O)N2CCCCCC21 (stereo unspecified),/,/,/,/,/,-2%
O=C(CC1Sc2ccccc2NC1=O)NNc1ccc(Cl)cc1Cl (stereo unspecified),27%,12%,i,i,16%,-21%
O=c1c2cc(N3CCOCC3)ccc2[nH]c(=S)n1Cc1ccccn1,-2%,3%,i,i,?,-12%
COC(=O)CC(NC(=O)Cc1cccc(OC)c1)c1cccs1 (stereo unspecified),/,/,/,/,/,-51%
CCN(C(=O)Cn1c(=O)c2c(ncn2CC)n(Cc2ccccc2)c1=O)c1cccc2ccccc12,/,/,/,/,/,6%
Cc1cc(S(=O)(=O)N2CCCOC2CNC(=O)C(=O)NCc2ccco2)ccc1F (stereo unspecified),?,2%,i,?,8.2µM*,-16%
